# Read-outs that look alike come from different tables or passages of the source.
# Columns and labels:
# Conditions in all cases: n = 1
# ACVR2B = test system: ACVR2B
# ACVRL1 = test system: ACVRL1
# ADCK3 = test system: T1, ADCK3
# T1 construct: gene CABC1
# ADCK4 = test system: ADCK4
# AKT1 = test system: AKT1
# AKT2 = test system: AKT2
# AKT3 = test system: AKT3
# ALK = test system: ALK
# AMPK-alpha1 = test system: T2, AMPK-alpha1
# T2 construct: gene PRKAA1
# AMPK-alpha2 = test system: T3, AMPK-alpha2
# T3 construct: gene PRKAA2
# ANKK1 = test system: ANKK1
# ARK5 = test system: T4, ARK5
# T4 construct: gene NUAK1
# ASK1 = test system: T5, ASK1
# T5 construct: gene MAP3K5
# ASK2 = test system: T6, ASK2
# T6 construct: gene MAP3K6
# AURKA = test system: AURKA
# AURKB = test system: AURKB
# AURKC = test system: AURKC
# AXL = test system: AXL
# BIKE = test system: T7, BIKE
# T7 construct: gene BMP2K
# BLK = test system: BLK
# [1] = concentration: 1 μM, replicates: in singlicate
# 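Also: KINOMEscan kinase panel screen.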
compound,measurement,setting,value
Cc1cccc(-c2nc(Nc3cccc(C(N)=O)c3)c3ccccc3n2)n1 [GW876019],%Inh,ACVR2B; [1],19%
same,%Inh,ACVRL1; [1],0%
same,%Inh,ADCK3; [1],20%
same,%Inh,ADCK4; [1],26%
same,%Inh,AKT1; [1],9%
same,%Inh,AKT2; [1],0%
same,%Inh,AKT3; [1],0%
same,%Inh,ALK; [1],22%
same,%Inh,AMPK-alpha1; [1],31%
same,%Inh,AMPK-alpha2; [1],0%
same,%Inh,ANKK1; [1],0%
same,%Inh,ARK5; [1],6%
same,%Inh,ASK1; [1],17%
same,%Inh,ASK2; [1],0%
same,%Inh,AURKA; [1],0%
same,%Inh,AURKB; [1],30%
same,%Inh,AURKC; [1],12%
same,%Inh,AXL; [1],0%
same,%Inh,BIKE; [1],11%
same,%Inh,BLK; [1],21%
Cc1ccc(C(=O)Nc2ccc(Nc3ccnc4cc(-c5ccccn5)ccc34)cc2O)cc1.Cl [GW440146],%Inh,ACVR2B; [1],25%
same,%Inh,ACVRL1; [1],0%
same,%Inh,ADCK3; [1],0%
same,%Inh,ADCK4; [1],0%
same,%Inh,AKT1; [1],0%
same,%Inh,AKT2; [1],19%
same,%Inh,AKT3; [1],0%
same,%Inh,ALK; [1],27%
same,%Inh,AMPK-alpha1; [1],4%
same,%Inh,AMPK-alpha2; [1],15%
same,%Inh,ANKK1; [1],33%
same,%Inh,ARK5; [1],0%
same,%Inh,ASK1; [1],0%
same,%Inh,ASK2; [1],0%
same,%Inh,AURKA; [1],29%
same,%Inh,AURKB; [1],80%
same,%Inh,AURKC; [1],90.1%
same,%Inh,AXL; [1],0%
same,%Inh,BIKE; [1],39%
same,%Inh,BLK; [1],98.4%
COc1ccc2nc(-c3cccc(C)n3)nc(Nc3ccncc3)c2c1 [GSK204919],%Inh,ACVR2B; [1],0%
same,%Inh,ACVRL1; [1],0%
same,%Inh,ADCK3; [1],25%
same,%Inh,ADCK4; [1],3%
same,%Inh,AKT1; [1],0%
same,%Inh,AKT2; [1],5%
same,%Inh,AKT3; [1],0%
same,%Inh,ALK; [1],24%
same,%Inh,AMPK-alpha1; [1],0%
same,%Inh,AMPK-alpha2; [1],16%
same,%Inh,ANKK1; [1],0%
same,%Inh,ARK5; [1],6%
same,%Inh,ASK1; [1],8%
same,%Inh,ASK2; [1],0%
same,%Inh,AURKA; [1],0%
same,%Inh,AURKB; [1],3%
same,%Inh,AURKC; [1],6%
same,%Inh,AXL; [1],2%
same,%Inh,BIKE; [1],3%
same,%Inh,BLK; [1],31%
Fc1cccc(COc2nnc(-c3ccc4c(c3)CCO4)o2)c1,%Inh,ACVR2B; [1],100%
same,%Inh,ACVRL1; [1],0%
same,%Inh,ADCK3; [1],0%
same,%Inh,ADCK4; [1],0%
same,%Inh,AKT1; [1],0%
same,%Inh,AKT2; [1],20%
same,%Inh,AKT3; [1],11%
same,%Inh,ALK; [1],7%
same,%Inh,AMPK-alpha1; [1],6%
same,%Inh,AMPK-alpha2; [1],0%
same,%Inh,ANKK1; [1],0%
same,%Inh,ARK5; [1],5%
same,%Inh,ASK1; [1],0%
same,%Inh,ASK2; [1],23%
same,%Inh,AURKA; [1],15%
same,%Inh,AURKB; [1],37%
same,%Inh,AURKC; [1],0%
same,%Inh,AXL; [1],0%
same,%Inh,BIKE; [1],0%
same,%Inh,BLK; [1],0%
Cc1ccc(NC(=O)Nc2cccc(C(F)(F)F)c2)cc1 [GSK955403],%Inh,ACVR2B; 1 µM,0%
same,%Inh,ACVRL1; 1 µM,0%
same,%Inh,ADCK3; 1 µM,5%
same,%Inh,ADCK4; 1 µM,0%
same,%Inh,AKT1; 1 µM,12%
same,%Inh,AKT2; 1 µM,3%
same,%Inh,AKT3; 1 µM,0%
same,%Inh,ALK; 1 µM,0%
same,%Inh,AMPK-alpha1; 1 µM,0%
same,%Inh,AMPK-alpha2; 1 µM,0%
same,%Inh,ANKK1; 1 µM,0%
same,%Inh,ARK5; 1 µM,0%
same,%Inh,ASK1; 1 µM,20%
same,%Inh,ASK2; 1 µM,0%
same,%Inh,AURKA; 1 µM,0%
same,%Inh,AURKB; 1 µM,0%
same,%Inh,AURKC; 1 µM,19%
same,%Inh,AXL; 1 µM,0%
same,%Inh,BIKE; 1 µM,4%
same,%Inh,BLK; 1 µM,0%
Cc1ccc(-c2cc(-c3c[nH]nc3-c3ccccn3)ccn2)cc1 [GW684088],%Inh,ACVR2B; [1],49%
same,%Inh,ACVRL1; [1],0%
same,%Inh,ADCK3; [1],22%
same,%Inh,ADCK4; [1],37%
same,%Inh,AKT1; [1],0%
same,%Inh,AKT2; [1],0%
same,%Inh,AKT3; [1],0%
same,%Inh,ALK; [1],16%
same,%Inh,AMPK-alpha1; [1],0%
same,%Inh,AMPK-alpha2; [1],0%
same,%Inh,ANKK1; [1],0%
same,%Inh,ARK5; [1],94.7%
same,%Inh,ASK1; [1],0%
same,%Inh,ASK2; [1],0%
same,%Inh,AURKA; [1],2%
same,%Inh,AURKB; [1],0%
same,%Inh,AURKC; [1],10%
same,%Inh,AXL; [1],5%
same,%Inh,BIKE; [1],20%
same,%Inh,BLK; [1],0%
O=S(=O)(c1ccc(-c2ccnc3[nH]ccc23)cc1)N1CCCC1 [GSK846226],%Inh,ACVR2B; [1],0%
same,%Inh,ACVRL1; [1],0%
same,%Inh,ADCK3; [1],7%
same,%Inh,ADCK4; [1],21%
same,%Inh,AKT1; [1],0%
same,%Inh,AKT2; [1],0%
same,%Inh,AKT3; [1],0%
same,%Inh,ALK; [1],10%
same,%Inh,AMPK-alpha1; [1],0%
same,%Inh,AMPK-alpha2; [1],0%
same,%Inh,ANKK1; [1],0%
same,%Inh,ARK5; [1],0%
same,%Inh,ASK1; [1],3%
same,%Inh,ASK2; [1],14%
same,%Inh,AURKA; [1],13%
same,%Inh,AURKB; [1],20%
same,%Inh,AURKC; [1],60%
same,%Inh,AXL; [1],46%
same,%Inh,BIKE; [1],87%
same,%Inh,BLK; [1],0%
Fc1cc(Cl)ccc1Nc1ccnc2cc(-c3ccc(CN4CCCCC4)o3)ccc12 [GW560116],%Inh,ACVR2B; [1],52%
same,%Inh,ACVRL1; [1],0%
same,%Inh,ADCK3; [1],0%
same,%Inh,ADCK4; [1],38%
same,%Inh,AKT1; [1],0%
same,%Inh,AKT2; [1],0%
same,%Inh,AKT3; [1],0%
same,%Inh,ALK; [1],4%
same,%Inh,AMPK-alpha1; [1],0%
same,%Inh,AMPK-alpha2; [1],0%
same,%Inh,ANKK1; [1],0%
same,%Inh,ARK5; [1],0%
same,%Inh,ASK1; [1],0%
same,%Inh,ASK2; [1],0%
same,%Inh,AURKA; [1],95.7%
same,%Inh,AURKB; [1],0%
same,%Inh,AURKC; [1],0%
same,%Inh,AXL; [1],0%
same,%Inh,BIKE; [1],0%
same,%Inh,BLK; [1],55%
Cc1csc(-c2nc(Nc3ccncc3)c3ccccc3n2)n1 [GW869640],%Inh,ACVR2B; [1],4%
same,%Inh,ACVRL1; [1],7%
same,%Inh,ADCK3; [1],14%
same,%Inh,ADCK4; [1],0%
same,%Inh,AKT1; [1],0%
same,%Inh,AKT2; [1],3%
same,%Inh,AKT3; [1],15%
same,%Inh,ALK; [1],43%
same,%Inh,AMPK-alpha1; [1],12%
same,%Inh,AMPK-alpha2; [1],11%
same,%Inh,ANKK1; [1],18%
same,%Inh,ARK5; [1],0%
same,%Inh,ASK1; [1],11%
same,%Inh,ASK2; [1],37%
same,%Inh,AURKA; [1],41%
same,%Inh,AURKB; [1],45%
same,%Inh,AURKC; [1],1%
same,%Inh,AXL; [1],0%
same,%Inh,BIKE; [1],0%
same,%Inh,BLK; [1],5%
CC(C)(C)c1ccc(C(=O)Nc2cn3cc(Cl)ccc3n2)cc1,%Inh,ACVR2B; [1],9%
same,%Inh,ACVRL1; [1],0%
same,%Inh,ADCK3; [1],5%
same,%Inh,ADCK4; [1],0%
same,%Inh,AKT1; [1],5%
same,%Inh,AKT2; [1],0%
same,%Inh,AKT3; [1],0%
same,%Inh,ALK; [1],3%
same,%Inh,AMPK-alpha1; [1],0%
same,%Inh,AMPK-alpha2; [1],16%
same,%Inh,ANKK1; [1],0%
same,%Inh,ARK5; [1],0%
same,%Inh,ASK1; [1],86%
same,%Inh,ASK2; [1],0%
same,%Inh,AURKA; [1],0%
same,%Inh,AURKB; [1],64%
same,%Inh,AURKC; [1],17%
same,%Inh,AXL; [1],0%
same,%Inh,BIKE; [1],0%
same,%Inh,BLK; [1],0%
CC(C)(C)c1ccc(C(=O)Nc2cn3cc(-c4cccnc4)ccc3n2)cc1,%Inh,ACVR2B; [1],0%
same,%Inh,ACVRL1; [1],0%
same,%Inh,ADCK3; [1],19%
same,%Inh,ADCK4; [1],0%
same,%Inh,AKT1; [1],0%
same,%Inh,AKT2; [1],0%
same,%Inh,AKT3; [1],4%
same,%Inh,ALK; [1],0%
same,%Inh,AMPK-alpha1; [1],43%
same,%Inh,AMPK-alpha2; [1],0%
same,%Inh,ANKK1; [1],11%
same,%Inh,ARK5; [1],14%
same,%Inh,ASK1; [1],94.9%
same,%Inh,ASK2; [1],0%
same,%Inh,AURKA; [1],0%
same,%Inh,AURKB; [1],34%
same,%Inh,AURKC; [1],19%
same,%Inh,AXL; [1],25%
same,%Inh,BIKE; [1],8%
same,%Inh,BLK; [1],8%
